PubChem BioAssay AID651995 (Sanford-Burnham Center for Chemical Genomics, 2013)
The campaign covered roughly 2,500 compounds. About 480 (19%) were called active.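 How the source made its calls: active means mean inhibition above about 25% (limit read from the data); inactive means the rest.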 Not all results are given here.

assay: Wnt3a reporter signal inhibition, confirmation, counter-screen for Gli-SUFU antagonist project, Wnt-LIGHT cells, luminescence, single concentration (AID 651995); settings: Wnt3a-driven luciferase reporter, at 6.25 µM, active compounds read high

SMILES | inhibition
C=CCNC(=S)/N=c1/ccccn1Cc1ccccc1 | -4.94% (inactive)
CC1(C)Cc2ccccc2/C(=C/C(=O)c2ccccc2)N1 | 9.91% (inactive)
COc1ccccc1/C=C/CN1CCC(CO)(Cc2ccccc2)CC1 | 3.26% (inactive)
O=C(NC1CCN(C(=S)Nc2ccc(Cl)cc2)CC1)C1CCCCC1 | -1.08% (inactive)
CC1(C)CC2CC(C)(CN2c2ncnc3ccc(Br)cc23)C1 (centres undefined) | 19% (inactive)
CN(C)C(CNC(=O)Cc1ccc([N+](=O)[O-])cc1)c1ccccc1 (centres undefined) | -27% (inactive)
Nc1ccc(C(=O)N2CCN(S(=O)(=O)c3ccc(Cl)cc3)CC2)cc1[N+](=O)[O-] | -13.1% (inactive)
CCn1c(SCc2ccccc2)nc2cc(OC)c(OC)cc2c1=O | -22.5% (inactive)
Cc1ccsc1C(=O)OCC(=O)c1cc(C)n(CC2CCCO2)c1C (centres undefined) | 104% (active)
Cc1cc(C(=O)CSc2nc(N)cc(=O)[nH]2)c(C)n1-c1cccc(F)c1 | -15.5% (inactive)
CCOC(=O)c1cnc(Nc2nc3ccccc3o2)nc1CSC(=S)N1CCCCC1 | -97.9% (inactive)
O=c1c2ccccc2nc2n1C(CSCc1cccc(C(F)(F)F)c1)CS2 (centres undefined) | 24.2% (inactive)
Cc1cccc2nc(CSc3nc4[nH]ncc4c(=O)n3-c3cccc(Cl)c3)cc(=O)n12 | 33.2% (active)
COc1ccc(C(=O)NC2CCCc3c2cnn3-c2cccc(C)c2C)c(OC)n1 (centres undefined) | 24.6% (inactive)
COC(=O)c1ccccc1NC(=O)C1(S(=O)(=O)c2ccc(Cl)cc2)CC1 | -1.78% (inactive)
COc1ccc(NS(=O)(=O)c2ccc(N3CCN(CCO)CC3)c([N+](=O)[O-])c2)cc1 | 26.4% (active)
CCCCC(=O)NC(c1ccc(OC)c(OC)c1)c1ccc2cccnc2c1O (centres undefined) | 53.4% (active)
Cc1ccc(C)c(S(=O)(=O)N2CCN(c3ncnc4sccc34)CC2)c1 | 11.2% (inactive)
NC(N)=Nc1nc(-c2ccccc2)c2cc(Cl)ccc2n1 | -5.22% (inactive)
C=CCOC(=O)C1=C[C@@H](c2ccc3c(c2)OCO3)C[C@@H](OCCCCO)O1 | -7.34% (inactive)
COc1ccc(Cn2c(-c3ccc(Cl)cc3)c[n+]3ccccc23)cc1 | -74.3% (inactive)
CCN(CC)S(=O)(=O)c1ccc(Cl)c(C(=O)NC(C)C(c2cccs2)N2CCCC2)c1 (centres undefined) | -35.1% (inactive)

SMILES | inhibition
Cc1ccc(NC(=O)CN(C)CC(=O)Nc2cccc(F)c2)cc1[N+](=O)[O-] | 36.3% (active)
COCCn1c(CN2CCC(Cc3ccccc3)CC2)nc2c1c(=O)n(C)c(=O)n2C | 16.5% (inactive)
CC(=O)N1CCCc2cc(S(=O)(=O)N3CCCC(C(=O)N4CCN(c5cccc(Cl)c5)CC4)C3)ccc21 (centres undefined) | 29.8% (active)
C=CCC1(CC=C)CCCN1C(=O)c1cc(COc2ccc(-n3cncn3)cc2)on1 | -17% (inactive)
C/C(=N\NC(=O)Cc1ccc(Cl)cc1)c1ccccn1 | 48.9% (active)
CC(=O)/C(=N\Nc1ccc(Cl)cc1Cl)Sc1cccc2cccnc12 | -140% (inactive)
CC[n+]1c(C)n(-c2ccccc2)c2ccc(NC(C)=O)cc21 | 43.4% (active)
COc1ccc2c(C)cc3nnnn3c2c1 | -7.11% (inactive)
CCOc1cccc(/C=N/NC(=S)NCCN2CCOCC2)c1O | -21.9% (inactive)
COc1ccccc1CNC(=O)C1CCN(c2nc3ccccc3o2)CC1 | -23.3% (inactive)
CCC1CCCCN1CCCNC(=O)Cn1nc(-c2ccccc2)ccc1=O (centres undefined) | 12.7% (inactive)
Cc1ccc(-c2nc3c(cnn3-c3ccccc3)c(=O)o2)cc1 | 4.18% (inactive)
Cc1cc(C)c(SCCc2ccncc2)c(C)c1 | 32% (active)
COc1cccc(-n2cc(C(=O)O)c3ccccc3c2=O)c1 | 20.7% (inactive)
CN(NC(=O)c1ccccc1F)c1nc(C(F)(F)F)nc2ccccc12 | -20% (inactive)
O=[N+]([O-])c1ccc(N2CCN(CC(O)COc3ccccc3)CC2)cc1 (centres undefined) | -30.2% (inactive)
COc1cc(C(=O)OC(C)C(=O)NCC2CCCCC2)cc(NC(=O)c2ccco2)c1OC (centres undefined) | -76.6% (inactive)
CCc1ccc(C2C(C#N)=C(N)N(N3CCOCC3)C3=C2C(=O)CC(C)(C)C3)s1 (centres undefined) | -28.8% (inactive)
Cc1ccc(NC(=S)Nc2ccc(F)cc2)cc1 | -8.22% (inactive)
CCOC(=O)c1ccc(NC(=O)Cn2cnc3cc(C)c(C)cc32)cc1 | -27.9% (inactive)
CNc1nnc(-c2ccco2)s1 | -3.08% (inactive)
N#Cc1ccc(C(=O)Nc2nc(-c3cccs3)c(C(=O)C(F)(F)F)s2)cc1 | 65.1% (active)
